Data: PubChem BioAssay (NCI)
Compounds without any hit were thinned out: in the full panel of roughly 83,000, 20% have a hit.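 For each line, cells grew in 96-well plates with the test compound present at a single concentration for 48 hours.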 Values without a mark were called inactive. Activity calls are given as the source filed them. Rule for the calls: active = growth percent below 10; inactive = the rest.

Tested on: MDA-MB-468 breast
Experiment: NCI-60 one-dose screen, 48 h (100 = growth as untreated, 0 = no growth, -100 = all killed)
Details: 10 µM unless noted

Structure (SMILES) | growth
O=C(O)CSCc1nc2ccccc2[nH]1 | 118%
C=CCc1cc(C(C)=O)cc(OC)c1O | 90.6%
CC(=O)OC(C(=O)c1ccccc1)c1ccccc1 (stereo not drawn) | 109%
Nc1nc(-c2ccccc2)c(CCCOc2ccc(NC(=O)CBr)cc2)c(=O)[nH]1 | 104%
COc1cccc(CNC(=O)c2cccc(C3CC(=O)c4c(cc(OC)c(OC)c4OC)O3)c2)c1 (stereo not drawn) | 20.5%
Cc1ccc(NC(=O)N[C@@H](Cc2cc(F)cc(F)c2)C(=O)N[C@@H]2C(=O)N3CCC[C@H]3C(=O)N3CCOC[C@H]3C(=O)N[C@@H](C)C(=O)N3C[C@H](C)C[C@H]3C(=O)O[C@H]2C)cc1 | 5.17% (active)
C=CCn1cc(-c2nc3ccccc3s2)c2cc(-c3ccc4c5c(cccc35)C(=O)N(CCO)C4=O)ccc21 | 96%
C#C[C@@]1(O)[C@@H](CO)O[C@@H](n2cc(Cl)c3c(N)ncnc32)[C@@H]1O | -49% (active)
CN(C)CCCNC(=O)C(c1ccccc1)c1ccccc1 | 111%
C/C=C/C/C=C/[C@H](C)C[C@H](O)[C@@H]1C[C@@H]2O[C@H]2/C=C/[C@H](O)[C@@H](O)/C=C/C[C@H](C)CC(=O)O1 | 99.5%
C[C@]12CC[C@@H]3c4cc(OC(F)F)c(O)cc4CC[C@H]3[C@@H]1CC[C@@H]2OS(N)(=O)=O | -18.9% (active)
Cc1nc2sc(C(=O)Nc3cccc(Cl)c3C)c(N)c2cc1C(C)O (stereo not drawn) | 25.4%
Cc1c2c(cc[n+]1Cc1ccc(F)cc1)c1ccc(OCc3cccc(F)c3)cc1n2Cc1cccc(F)c1 | -85.6% (active)
